Compound activity deposited in PubChem by National Center for Advancing Translational Sciences (NCATS).
Gal4-VP16 FLuc – inhibits Gal4-VP16 luciferase reporter, ROR gamma counter-screen; 310,000 tested, 3.5% active; Potency, µM (series often up to 53.6 µM), for inactives: top-dose activity, negative = inhibition, hits mostly inhibitors; AID 2546; Drosophila S2 Gal4-VP16 UAS-luciferase, luminescence, 20 h;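 further: Gal4-VP16 expression switched on by copper sulfate through the metallothionein promoter; potency means the concentration at half of the fitted maximal effect; nearly all actives have a fitted effect of over 50% in size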
Coupling enz – inhibits coupling enzyme system, counter-screen for aldolase hits. coupling enzyme system counterscreen, AmpLite Red fluorescence. 290,000 tested, 0.67% active. activity change, negative = inhibition, % at 58.2 µM, hits read low; in the data active means activity change below about -30%
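Fluorescence at 525 nm excitation and 598 nm emission measured inhibition of the coupled detection system without aldolase. Compounds (at 57.5 uM final) were preincubated 10 min at room temperature with coupling enzyme reagent before a 20 min substrate/AmpLite Red step.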
GALK inh – blocks human galactokinase activity. Purified GALK, Kinase-Glo residual ATP luminescence. Potency, µM (top dose mostly 57.5 µM), inactives show top-dose activity change, negative = inhibition, hits mostly inhibitors. P51570. 270,000 tested, 0.007% active; further: potency means the concentration at half of the fitted maximal effect
Target sequence (P51570 whole entry, looked up): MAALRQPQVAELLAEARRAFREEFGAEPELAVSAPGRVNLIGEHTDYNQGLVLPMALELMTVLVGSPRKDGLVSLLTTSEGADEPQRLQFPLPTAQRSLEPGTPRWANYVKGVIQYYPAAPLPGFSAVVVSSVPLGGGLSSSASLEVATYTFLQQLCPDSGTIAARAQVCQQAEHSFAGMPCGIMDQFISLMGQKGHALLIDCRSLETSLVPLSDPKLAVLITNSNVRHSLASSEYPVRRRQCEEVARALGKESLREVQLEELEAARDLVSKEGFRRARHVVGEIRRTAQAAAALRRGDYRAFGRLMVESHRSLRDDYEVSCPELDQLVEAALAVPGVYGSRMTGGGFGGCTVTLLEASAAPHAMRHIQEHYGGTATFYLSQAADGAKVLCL
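Quantitative HTS: GALK 5 nM, ATP 35 uM, galactose 100 uM, 1 h room temperature, then luciferase-based ATP detection.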
TrxR1 substrate – substrates of rat thioredoxin reductase 1 | purified TrxR1 substrate turnover, NADPH consumption readout | Potency, µM (doses to about 114 µM), without a hit: at the highest dose activity change, negative = substrate turnover | 390,000 tested, 0.01% active | AID 588456; further: potency means the concentration at half of the fitted maximal effect; nearly all actives have a fitted effect of over 50% in size
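Rat TrxR1, dispensed at 90 nM, was prereduced with 400 uM NADPH (final) for 5 min at ~22 deg C, then incubated with compound 15 min before 400 uM selenite. A first-read NADPH fluorescence drop versus no-compound background flagged substrates.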
RORg inh – blocks mouse ROR gamma transcriptional activity | Drosophila S2 Gal4-RORgamma UAS-luciferase reporter, 20 h | AID 2551 | Potency, µM (highest dose often 53.6 µM), for inactives: at the highest dose activity change, negative = inhibition, hits mostly inhibitors | 310,000 tested, 5.4% active; further: potency means the concentration at half of the fitted maximal effect; nearly all actives have a fitted effect of over 60% in size
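ROR gamma transcriptional activity was tracked as Gal4-UAS luciferase output in stably transfected Drosophila Schneider cells, with compound added 1 hr before 700 uM copper sulfate induction and a 20 hr ambient-temperature incubation.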
rTrxR1 inhibitor – blocks rat thioredoxin reductase 1 | AID 588453 | 390,000 tested, 1% active | O89049 | Potency, µM (highest dose often 114 µM), without a hit: top-dose activity change, negative = inhibition, most hits filed as inhibitors | recombinant rTrxR1, NADPH fluorescence consumption, selenite substrate; further: potency means the concentration at half of the fitted maximal effect; nearly all actives have a fitted effect of over 65% in size
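Rat TrxR1 (90 nM in the dispensed reagent) was pre-reduced with 400 uM NADPH for 5 min at room temperature, then incubated with compound for 15 min. After 400 uM selenite was added, NADPH fluorescence (Ex 340/Em 450 nm) was followed for 8 min.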
An asterisk follows results filed as active; u = inconclusive; x = no result shown; [ ] = dose if it differs, or a comment. Rows were chosen to be rich in hits. Some 5.9% of all compounds tested hit in one or more screens of this group. Unless noted, the call rests on the fitted dose curve; in most records, active means well fitted curve in the direction sought with a large enough effect; inconclusive means small, poorly fitted or top-dose-only effect, or another doubt; inactive means no such curve, though single readings can be large; an effect the other way counts as inactive or inconclusive. On the % scale 0 is the no-effect control and ±100 the full control effect.

SMILES	Gal4-VP16 FLuc	Coupling enz	GALK inh	TrxR1 substrate	RORg inh	rTrxR1 inhibitor
CCOC(=O)CC(=O)CSc1ncnc2c1nnn2-c1ccc(OC)cc1	-3.1%	0.8	7.0%	-2.9%[57.1 µM]	8.91µM*	46.3%[57.1 µM]
NNC(=O)c1ccc(O)cc1O	3.16µM*	-3.0	-0.4%	-6.9%	1.26µM*	9.4%
Cc1ccc(NC(=S)NCC23C=CC(O2)C2C(=O)N(c4ccc(C)cc4)C(=O)C23)cc1 (configuration not stated)	14.1µM*	1.1	1.2%	0.9%	u	10µM*
O=C(COC(=O)/C=C/c1ccccc1Cl)NCc1ccccc1	1.4%	-0.6	-1.3%	-1.1%	-15.4%	9.8%
CCOc1ccc2nc(NC(=O)C(NS(=O)(=O)c3cccc4nsnc34)C(C)C)sc2c1 (configuration not stated)	u	-0.9	-0.1%	-8.5%	15.8µM*	0.5%
COc1ccc(N2CC(C(=O)Nc3ccc([N+](=O)[O-])cc3Br)CC2=O)cc1 (configuration not stated)	-9.8%	-0.3	7.7%	-6.7%	15.0%	2.6%
Cc1noc(C)c1COc1ccc(C(=O)OC(C)C(=O)Nc2ccc(S(=O)(=O)N3CCOCC3)cc2)cc1 (configuration not stated)	-5.7%	1.5	0.0%	-2.0%	-1.6%	-2.7%
Cc1c(NC(=S)N/N=C/c2ccc(N(C)C)cc2)c(=O)n(-c2ccccc2)n1C	u	2.6	0.9%	140.6%	17.8µM*	u
COCCCn1c(=S)[nH]c2sc3c(c2c1=O)CCCS3	2.82µM*	2.4	-2.2%	1.9%[57.1 µM]	1µM*	-20.6%[57.1 µM]
O=C(/C=C/c1cccnc1)c1cccc(O)c1	u	0.9	-1.8%	-16.6%[57.1 µM]	u	-58.4%
O=C(c1cc(-c2ccc3c(c2)OCO3)on1)N1CCOCC1	7.94µM*	3.4	1.4%	-1.0%	10µM*	18.4%
CC(/C=C/c1ccco1)=N\NC(=O)c1cc(C)[nH]n1	-7.1%	-9.2	2.5%	-4.1%	u	15.8µM*
CCC(=O)N1CCc2cc(Br)cc(S(=O)(=O)N3CCCC(C(=O)NCc4ccc(F)cc4)C3)c21 (configuration not stated)	x	x	x	-6.8%	x	-1.5%
O=C(C1=C[C@@H](C2CCCCC2)C[C@@H](OCc2ccc(CO)cc2)O1)N1CCN(Cc2ccccc2)CC1	12.6µM*	-9.0	4.4%	3.1%[57.1 µM]	u	-2.9%[57.1 µM]
CN1CCN(S(=O)(=O)c2ccccc2)CC1	4.9%	0.7	-1.1%	-2.2%	-14.7%	4.4%
Cc1cc(C(=O)CN2CCC(C)CC2)c(C)n1-c1ccccc1F	4.47µM*	-0.3	0.2%	-1.9%[11.4 µM]	5.62µM*	-1.6%[11.4 µM]
O=C1C=CC(=O)C2=C1C1c3ccccc3C2c2ccccc21	u	-10.5	x	x	10µM*	x
CCN(CC)C(=O)c1c(NC(=O)c2ccccc2)sc(C)c1C	5.0%	1.2	1.9%	-6.2%	-6.4%	-9.7%
Cc1ccsc1/C=N/Nc1cccc(C(=O)O)c1	u	5.9	0.5%	-12.0%	u	-13.9%
Cc1c(NS(=O)(=O)c2cccs2)cccc1-c1nc2cccnc2s1	27.6%	6.9	-2.0%	-2.4%	31.3%	16.8%
N#Cc1c(NC(=O)c2ccccc2)sc2c1CCC2	0.9%	-9.7	-2.8%	13.5%	-14.9%	2.2%[57.1 µM]
O=C(NC(=S)Nc1ccc(Br)cn1)c1cncc(Br)c1	-3.6%	-2.4	x	5.6%[57.1 µM]	0.501µM*	-8.6%[57.1 µM]
Cn1c(=NC(=O)CCS(=O)(=O)c2ccccc2)sc2cc(F)ccc21	x	x	x	11.6%	x	u
COc1cccc(CN(C)Cc2nc3cc(C(F)(F)F)ccc3c(=O)[nH]2)c1	-18.7%	1.1	-2.6%	5.6%	2µM*	16.9%
CCOC(=O)c1c[nH]c(=S)n1C	-1.5%	1.0	x	4.7%	11.2µM*	11.6%
SMILES	Gal4-VP16 FLuc	Coupling enz	GALK inh	TrxR1 substrate	RORg inh	rTrxR1 inhibitor
O=C(CCCN1C(=O)/C(=C/c2ccccc2Cl)SC1=S)Nc1cccnc1	-101.2%	x	-6.9%	-10.6%	0.224µM*	8.5%
CC(=O)COc1nc2c(c(-c3ccco3)c1C#N)CCc1ccccc1-2	-13.7%	-11.1	1.5%	98.8%	1.2%	6.2%[57.1 µM]
Cc1ccc(NC(=O)c2cc(-c3cccs3)nc3ccccc23)c(C)c1	x	x	x	26.0%	x	10.4%
Cc1cc(C(=O)Nc2ccc3ccccc3c2)c(C)o1	u	-4.2	-2.0%	1.0%	8.91µM*	-1.8%
COc1ccc(C(NC(C)=O)c2ccc3cccnc3c2O)cc1OC (configuration not stated)	x	x	x	-5.0%	x	0.9%
Brc1ccc(-n2cc(-c3ccccc3)c3c(NN4CCOCC4)ncnc32)cc1	u	0.5	1.5%	-12.0%	6.31µM*	-9.1%
N=C1C(c2nc3ccccc3[nH]2)=C(O)CN1c1ccc(CC(=O)O)cc1	5.8%	0.4	-0.4%	1.1%	u	-6.6%
Cc1cnn(CCC(=O)NNC(=S)Nc2ccc(F)cc2)c1	2.82µM*	x	-0.6%	-8.1%	0.447µM*	-20.9%
COc1cc(OC)cc(C(=O)Nc2nc(-c3ccccc3)c(-c3ccccc3)o2)c1	2.82µM*	3.9	0.9%	13.1%	1.41µM*	12.7%
O=C(NCc1ccccc1)c1cc(-n2cnnc2)ccc1Cl	2.3%	-0.1	2.1%	9.0%[57.1 µM]	-0.5%	15.4%[57.1 µM]
COc1cccc(OCCSc2nnc3sc4ccccc4n23)c1	x	-41.6*	-0.1%	-6.4%	-21.6%[0.365 µM]	3.2%
CCC(c1nnnn1C(C)(C)CC)N(CCCN1CCOCC1)Cc1cc2cccc(C)c2[nH]c1=O (configuration not stated)	11.5%	-22.1	-0.3%	14.9%	-0.1%	35.5µM*
CCC(C(=O)NNC(=O)c1cnccn1)c1ccccc1 (configuration not stated)	15.8µM*	1.9	x	-8.0%	11.2µM*	-5.7%
CSc1ccc(/C=N/NC(=O)CNc2cccc3ccccc23)cc1	u	1.7	-1.0%	8.7%	35.5µM*	12.8%[57.1 µM]
Clc1ccc(CSc2nnc(-c3cccnc3)n2Cc2ccco2)c(Cl)c1	8.6%	1.2	1.9%	-10.1%	28.5%	39.8µM*
O=C(O)c1cccc([N+](=O)[O-])c1	-1.4%	x	x	x	-15.1%	x
NC(=O)/C(=N\OC(=O)c1ccco1)c1nc(-c2ccc(Br)cc2)cs1	u	-1.1	-2.3%	6.6%	4.47µM*	7.08µM*
COCCCNC(=S)NC1CC2CCCC(C1)N2Cc1cccs1 (configuration not stated)	-1.6%	1.1	-3.3%	1.3%	10µM*	11.9%
